Screening results deposited in PubChem by National Center for Advancing Translational Sciences (NCATS).
Shown are actives, neighbours in structure and some others; about 2.4% of the full set was active somewhere.
Nrf2 activator: qHTS of Nrf2 Activators; AREc32 ARE-luciferase reporter (MCF7-derived line), luminescence, 24 h; actives 0.31% (n = 410,000); Potency, µM (series often up to 46.1 µM), without a hit: at the highest dose activation, most hits filed as activators; also: % of control where 0% means no effect; nearly all actives have a fitted effect of over 65% in size
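Luminescent ARE reporter assay in AREc32_Fluc cells: overnight plating at 37 deg C, 24 hr compound incubation, Steady-Glo added, 30 min RT before reading.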
Epigenetic derep: Quantitative High-Throughput Screen for Regulators of Epigenetic Control | Potency, µM (highest dose often 53.9 µM), without a hit: at the highest dose GFP activation, most hits filed as activators | actives 0.2% (n = 280,000) | murine LDR cells, GFP reporter derepression, 30 h; also: % of control where 0% means no effect; nearly all actives have a fitted effect of over 60% in size
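GFP-positive cell count by laser-scanning cytometry (objects 20–120 um) after 30 h, 37 C compound exposure of murine LDR cells; reporter is CMV-GFP integrated at a silenced locus, inducible by HDAC or DNMT inhibitors.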
A549 tox: Nrf2 qHTS screen for inhibitors: counterscreen for cytotoxicity; A549 ARE-Fluc cells, CellTiter-Fluor viability, 18-24 h; Potency, µM (doses to about 46 µM), without a hit: at the top dose activity change, negative = cytotoxicity, usual class: inhibitors; actives 0.16% (n = 390,000); AID 504648, 2011; also: % is scaled to controls: 0 for no effect and ±100 for the full control effect
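Cytotoxicity counterscreen: CellTiter-Fluor fluorescence was measured in A549 ARE_Fluc cells after 18-24 h of compound exposure in a concentration series. The subsequent BugLite luminescent read reports ARE-luciferase activity.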
PINK1 expr mod: A Quantitative High throughput Screen to Identify Chemical Modulators of PINK1 Expression; PINK1 immunofluorescence, high-content cytometry, 24 h; Potency, µM (highest dose often 76.6 µM), for inactives: at the highest dose activation (PINK1 increase), usual class: activators; actives 0.2% (n = 410,000); AID 624263, 2012; active = well fitted activation curve with a large enough effect; inconclusive = small, poorly fitted or top-dose-only effect; cell line not stated here; also: % of control where 0% means no effect; nearly all actives have a fitted effect of over 65% in size
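A stable cell line was treated with compounds at 5 concentrations for 24 hours, with CCCP as control. PINK1 levels and mitochondrial localization were measured by immunofluorescence with mitochondrial, cell and nuclear markers after fixation, read by laser-scanning cytometry.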
Nrf2 inh: Nrf2 qHTS screen for inhibitors. AID 504444, 2011. Potency, µM (titrated, usually from 46 µM), for inactives: at the highest dose activity change, negative = inhibition, usual class: inhibitors. actives 2.1% (n = 360,000). A549 ARE-Fluc reporter, luciferase luminescence, 18-24 h; also: % is scaled to controls: 0 for no effect and ±100 for the full control effect; nearly all actives have a fitted effect of over 60% in size
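A549 ARE_Fluc cells, 5000/well, 5% FBS OPTI-MEM; compounds in dose-response, 18-24 h at 37 °C/5% CO2; CellTiter-Fluor viability read (Ex 405/Em 525), then BugLite luciferase luminescence = Nrf2 activity.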
* hit, by the source's call; ? = inconclusive; . = no result shown; [ ] = dose if it differs, or a comment. Unless noted, calls follow the shape of the dose curve; as a rule, active = well fitted curve in the direction sought with a large enough effect; inconclusive = small, poorly fitted or top-dose-only effect, or another doubt; inactive = no such curve, though single readings can be large; an effect the other way counts as inactive or inconclusive. Potency is read from the fitted curve at half-maximal effect.

SMILES	Nrf2 activator	Epigenetic derep	A549 tox	PINK1 expr mod	Nrf2 inh
CC(=O)c1c(C(C)=O)c(C)n(-c2ccc(C)c(NC(=O)c3ccccc3Cl)c2)c1C	0%	-1%	-9%	-3%[38.3 µM]	15µM*
Cc1ccc(NC(=O)c2ccccc2NS(=O)(=O)c2ccc(F)cc2)cc1S(=O)(=O)N1CCCCC1	2%	-2%	?	11µM*	23µM*
Cn1nc([N+](=O)[O-])c(C(C#N)c2ccccn2)c(Cl)c1=O (stereo unspecified)	?	7%	?	2%	12µM*
CCN(CC)c1ccc(Nc2cc3n(c(=O)n2)CCc2cc(OC)c(OC)cc2-3)cc1	4%	.	-4%	1%	16µM*
C=CCC[C@H](Cc1ccc(F)cc1)C(=O)OC[C@@H](Cc1c[nH]c2ccccc12)NC(=O)[C@H](CC=C)CC(=O)NCCO	0%	.	-12%	?	-24%
N/C(=N\OC(=O)/C=C/c1ccccc1)c1ccccc1	11µM*	0%	-8%	2%[38.3 µM]	?
CC(=O)N1N=C(c2ccccc2)OC12CCCC2	-1%	-4%	2%	1%	7%
CC(C)(C)c1ccc2c(c1)OC(C(=O)N/N=C\c1ccccn1)CO2 (stereo unspecified)	0%	-2%	-10%	1%	16µM*
CCc1c(C)sc2c1CCN(Cc1ccc(F)cc1)C2c1ccccc1 (stereo unspecified)	0%	3%	-25%	0%	.
COc1cccc(Cn2nnc(C(=O)Nc3cc(C)ccc3OC)c2N)c1	0%	9%	11%	8%	-14%
CCCOc1ccccc1C1NC(=O)NC(C)=C1C(=O)OCCOC (stereo unspecified)	-1%	1%	-1%	0%	4%
CCC(=O)N1c2ccc(S(=O)(=O)NCCc3ccccc3)cc2CC1C (stereo unspecified)	-1%	0%	-9%	0%	23µM*
COC(=O)c1cccc(-c2cc(Cl)c3c(c2)CC(CNC(=O)c2cccnc2)O3)c1 (stereo unspecified)	.	.	.	0%	.
Oc1ccc(C[C@H]2CNC(=S)N2CC2CCCN2C[C@H](Cc2ccccc2)N2C[C@H](Cc3ccc(O)cc3)N(CCc3ccccc3)C2=S)cc1 (stereo partly specified)	-1%	.	?	-1%	15µM*
Cc1ccc(-c2nc(SCC(=O)Nc3cc(S(=O)(=O)N4CCCCC4)ccc3Cl)n[nH]2)cc1	3%	-1%	?	32µM*	?
COc1ccc(S(=O)(=O)N2CCOCC2)cc1NC(=O)CN(C)Cc1c(F)cccc1Cl	1%	-8%	-8%	0%	21µM*
CC(/C=C/c1ccco1)=N/NC(=O)CNc1ccccc1C	22%	8%	-1%	7%	2%
c1csc(-c2ccc3ccccc3n2)c1	18µM*	-1%	0%	2%	?
COc1ccc(CN(C)C(=O)CNC(=O)c2ccc3ccccc3c2)c(OC)c1	0%	.	1%	0%	?
O=C(NNc1ccccc1F)c1sccc1Cl	.	.	-1%	3%	2%
CCCCC(=O)OC1=C(C(=O)c2ccccc2)N(CCC)S(=O)(=O)c2ccccc21	-1%	1%	?	15%	?
CCCCCc1ccc(OCCC[n+]2ccccc2)c(CCCCC)c1	-3%	0%	?	-4%	13µM*
CCOc1ccc(CCNC(=O)c2nc(-c3cccc(F)c3)n3c2CCCCC3)cc1OCC	0%	0%	?	2%	21µM*
C[C@H]1C[C@@H]2[C@@H]([C@@H](O)C[C@@]3(C)[C@H]2CC[C@]3(O)C(=O)CO)[C@@]2(C)C=CC(=O)C=C12	.	0%[16.9 µM]	.	.	.
COc1cccc(CC(=O)NCC2Cc3cc(Cl)cc(-c4ncccn4)c3O2)c1 (stereo unspecified)	.	.	.	0%	.
SMILES	Nrf2 activator	Epigenetic derep	A549 tox	PINK1 expr mod	Nrf2 inh
COc1cccc(NC(=O)c2ccc(CNS(=O)(=O)c3ccc4c(c3)C(C)(C)C(=O)N4C)cc2)c1	0%	0%	-2%	2%	16µM*
Cc1ccc(Oc2coc3cc(O)ccc3c2=O)cc1	-1%	.	1%	-3%	9.2µM*
c1ccc(-c2nc(N3CCN(c4ccccc4)CC3)nc(-n3ccnc3)n2)cc1	0%	1%	-24%	13%[38.3 µM]	4.6µM*
O=S(=O)(c1ccc(F)cc1)N1CCN(CCOc2ccccc2)CC1	0%	.	-4%	3%	-3%
CC1CN(S(=O)(=O)c2cccc(C(=O)Nc3ccc4c(c3)CCC4)c2)CC(C)O1 (stereo unspecified)	3%	-2%	-16%	4%	23µM*
CCCN(CC(=O)Nc1ccccc1OC)CC(=O)c1c(N)n(Cc2ccccc2)c(=O)n(C)c1=O	0%	.	-19%	-1%	13µM*
N#Cc1ccc(-c2cn(-c3ccccc3)c3[n+]2CCCS3)cc1	0%	-2%	1%	1%	4%
O=C(N/N=C/C(Br)=C/c1ccccc1)C(O)c1ccccc1 (stereo unspecified)	11µM*	1%	-4%	7%	?
COc1ccccc1C1=Nn2c(nnc2-c2ccccc2C)SC1	.	.	-15%	.	-41%
CN(Cc1cc([N+](=O)[O-])c2cccnc2c1O)C1CCCCC1	.	0%	.	.	.
CC(Oc1ccc(Cl)cc1Cl)c1nc(-c2ccc(NC(=O)c3ccncc3)cc2)no1 (stereo unspecified)	0%	0%	-1%	?	10µM*
O=C1C2C3C=CC(C3)C2C(=O)N1c1ccc(Cc2ccncc2)cc1 (stereo unspecified)	2%	-2%	-19%	0%	?
COc1cc2nc(N3CCCN(C)CC3)nc(OC3CCN(C)CC3)c2cc1OC	.	.	.	-1%	.
COc1ccccc1N1C(=O)C(Cl)=C(Nc2ccccc2O)C1=O	13µM*	13%	1%	2%	12%
COc1cc(=O)n2c(c1C(=O)N(C)Cc1nonc1C)CCN(C(=O)c1cccc(C)c1C)CC2	.	.	.	-1%	.
Cc1ccc(CN2CCOc3ccc(C(C)(O)COc4ccccc4)cc3C2)o1 (stereo unspecified)	.	.	.	0%	.
CCCc1nc([N+](=O)[O-])c(S(=O)(=O)c2ccccc2)n1CC(C)C	5.6µM*	1%	-12%	4%	1%
CCOc1ccc(S(=O)(=O)N2CCCCC2)c2ccccc12	1%	3%	-2%	-1%	?
COc1ccc(NS(=O)(=O)c2ccc(C)c(C(=O)N(C)CCc3ccc(OC)c(OC)c3)c2)cc1	-1%	.	-29%	4%	21µM*
CC(=O)c1cccc(NC(=O)c2nc3ccccc3n(C)c2=O)c1	19%	0%	-9%	3%	?
